Hit rate of the full screen: of about 2,200 compounds, about 1,200 (55%) were called active. Cut-off not given; nearly all actives show IC50 up to about 92 µM. So high a share suggests a set chosen from earlier hits. The list shows a part of the results.
assay: counter assay for TAg ATPase ADP read-out – biochemical, ADP-Hunter, fluorescence, counter-screen (AID 2501); conditions: series mostly up to 100 µM;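 further: purified T antigen ATPase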

SMILES | IC50
CN(C)c1ccc(NC(=O)CSc2nnc(-c3ccco3)c(-c3ccco3)n2)cc1 | 6.24 µM (active)
COc1cc(C2C(C#N)=C(N)Oc3n[nH]c(-c4cccnc4)c32)cc(Br)c1O (configuration not stated) | 16.7 µM (active)
CN(C)c1ccc(/C=C/c2cc[n+]([O-])cc2)cc1 | 5.15 µM (active)
O=C(O)c1ccc(COc2ccccc2C=C2C(=O)c3ccccc3C2=O)cc1 | inactive
COCCCOc1ccnc(CS(=O)c2nc3ccccc3[nH]2)c1C (configuration not stated) | inactive
CCOC(=O)c1c(C)c(C(=O)Nc2ccc(N(C)C)cc2)c(C)n1CC | 10.6 µM (active)
CC(C)(C)c1ccc(OCC(O)CS(=O)(=O)c2ccccn2)cc1 (configuration not stated) | inactive
COc1ccc(-n2c(=S)[nH]c3cc(C(=O)NCc4ccco4)ccc3c2=O)c(OC)c1 | inactive
COc1cc(/C=C2\N=C3CCCCCN3C2=O)ccc1O | 3.83 µM (active)
Cc1ccc(N/C(C(Cl)=C(Cl)Cl)=C(/Cl)[N+](=O)[O-])c(C)c1 | inactive
CC1=NN(c2nc(-c3ccccc3)cs2)C(=O)C1 | 56 µM (active)
O=C(N/N=C/c1c[nH]c2ccccc12)c1ccc(O)c(O)c1 | 7.17 µM (active)
Cc1ccc(/C=N/N2C(=O)c3ccccc3NC2c2ccc(C)cc2)cc1 (configuration not stated) | inactive
O=C(CCc1nnc(C2(c3ccc(Cl)cc3)CCC2)o1)N1CCCC(O)C1 (configuration not stated) | inactive
COc1cccc(/C=N/n2c(-c3cc(C)[nH]n3)n[nH]c2=S)c1O | 13.2 µM (active)
COc1cc(/C=C2\SC(=S)N(C(Cc3ccccc3)C(=O)O)C2=O)ccc1O (configuration not stated) | 6.37 µM (active)
CCOc1ccc(/C=N/n2nnnc2N)cc1O | 3.62 µM (active)
Nc1ccc2nc(CCCCCCc3nc4ccc(N)cc4[nH]3)[nH]c2c1 | 2.36 µM (active)
Cc1c(NC(=O)C(C)OC(=O)/C=C/c2ccco2)c(=O)n(-c2ccccc2)n1C (configuration not stated) | inactive
O=C(N/N=C/c1ccc(O)c(O)c1)c1cccc(S(=O)(=O)N2CCCC2)c1 | 4.88 µM (active)
O/N=C/c1ccc2ccccc2c1 | inactive
O=c1cc2oc3cc(O)c(O)cc3c(-c3ccccc3[N+](=O)[O-])c-2cc1O | 7.23 µM (active)
O=C1NC(=O)/C(=C/c2ccc(O)cc2)S1 | 5.07 µM (active)
COc1ccc(/C=N/NC(=O)c2ccoc2C)cc1O | 5.08 µM (active)
CSc1nnc(-c2ccco2)c(-c2ccco2)n1 | inactive
COc1cccc(CC2(CO)CCCN(Cc3sc(N4CCCC4)nc3Cl)C2)c1 (configuration not stated) | inactive

SMILES | IC50
O=C(CSC1=NS(=O)(=O)c2ccccc21)Nc1ccccc1 | inactive
CNC(=S)NNC(=O)c1cc(C(C)(C)C)nn1Cc1ccc(F)cc1 | inactive
O=C(N/N=C/c1ccc(O)c(O)c1)c1cccc(S(=O)(=O)N2CCCCC2)c1 | 10.5 µM (active)
CCCCn1nnnc1SCC(=O)Nc1ccc(N(C)C)cc1 | 3.37 µM (active)
CN=c1scc(C)n1/N=C/c1ccc(O)cc1O | 3.58 µM (active)
CC(=O)N1CCN(c2ccc(NCc3ccc(C)s3)cc2)CC1 | 3.62 µM (active)
C=CCN(c1ccc(C(=O)Nc2cccc([N+](=O)[O-])c2)cc1)S(C)(=O)=O | inactive
O=C(NCc1ccco1)/C(=C/c1ccc(C(F)(F)F)cc1)c1nc2ccccc2[nH]1 | inactive
O=[N+]([O-])c1ccc(N2CCN(c3ccc(O)cc3)CC2)cn1 | 5.49 µM (active)
C=C(CC)C(=O)c1ccc(OCC(=O)O)c(Cl)c1Cl | inactive
CC(=O)N1N=C(c2ccc(C)cc2)CC1c1ccco1 (configuration not stated) | inactive
S=c1[nH]nc(-c2cc(-c3ccco3)[nH]n2)n1-c1ccccc1Cl | 6.42 µM (active)
Oc1ccc(/C=N/NC(=S)NCCN2CCOCC2)c(O)c1 | 4.25 µM (active)
O=C(O)CCC1c2cc3c4cc2OC2Oc5cc6c(cc51)C(CCC(=O)O)c1cc5c7cc1OC(O6)c1cc6cc(c1)Oc1cc(cc(C(=O)O)c1)Oc1cc8cc(c1)C(Oc1cc(c(cc1C5CCC(=O)O)C3CCC(=O)O)OC(O4)c1cc(cc(c1)Oc1cc(cc(C(=O)O)c1)O8)Oc1cc(cc(C(=O)O)c1)Oc1cc(cc2c1)Oc1cc(cc(C(=O)O)c1)O6)O7 (configuration not stated) | inactive
COc1cc(/C=N/Nc2nc3ccccc3o2)cc(OC)c1O | 6.58 µM (active)
COc1ccc(CCNc2ccc(C(CC(N)=O)NC(=O)Cc3ccc(Br)cc3)cc2[N+](=O)[O-])cc1 (configuration not stated) | inactive
CN(C)c1ccc(Nc2nc(-c3cccnc3)cs2)cc1 | 5.96 µM (active)
COc1cc(/C=N/n2cnnc2)ccc1OC(=O)c1ccncc1 | 5.68 µM (active)
COc1cccc(CN2CCNC(=O)C2CC(=O)NCc2cn3ccccc3n2)c1OC (configuration not stated) | inactive
N#Cc1c(-c2ccco2)cc(-c2ccccc2)[nH]c1=O | inactive
CN(C)c1ccc(NC(=O)CSc2nc3c(c(=O)[nH]2)CCCC3)cc1 | 2.47 µM (active)
CCOc1ccc(CCNC(=O)c2cc(-c3ccccc3)c(N3CCOCC3)s2)cc1OCC | inactive
Oc1cccc(/C=N/NC(=S)NCCN2CCOCC2)c1O | 7.38 µM (active)
O=C1NC(=S)S/C1=C/c1ccc(N2CCOCC2)o1 | 18.9 µM (active)
COc1ccc(OC)c(/C=N/NC(=O)CCc2ccc(O)c(O)c2)c1 | 40.4 µM (active)
Cc1ccc(NC(=O)CN2C(=O)N/C(=C/c3cccn3-c3ccc(C(=O)O)cc3)C2=O)cc1 | inactive

SMILES | IC50
S=c1nc[nH]c2nc[nH]c12 | inactive
O=C(O)c1cc(-c2ccco2)nc2ccc(Br)cc12 | inactive
CC[C@H](C)/C=C/C1=CC2=C(Cl)C(=O)[C@@]3(C)OC(=O)C(C(=O)[C@H](C)[C@@H](C)O)=C3C2=CO1 | inactive
CC(c1ccncn1)N(C)Cc1nc(Cc2ccccc2F)no1 (configuration not stated) | inactive
CSc1ncc(CN2CCCC(C(=O)Nc3ccc(-c4ccco4)cc3)C2)cn1 (configuration not stated) | inactive
CCC(=O)N1CCc2cc(S(=O)(=O)N(C)c3ccc(OC)cc3OC)ccc21 | inactive
O=C(c1cccc(-c2ccc(O)cc2)c1)N1CCOCC1 | 4.07 µM (active)
O=[N+]([O-])/C=C\c1ccc(N2CCOCC2)cc1 | inactive
O=C(/C=C/c1ccco1)NCC1OCCc2ccccc21 (configuration not stated) | inactive
CCn1c(C)nc2cc(C(=O)N/N=C/c3ccc(OC)c(O)c3)ccc21 | 3.58 µM (active)
CC(C)C(=O)Nc1ccc(O)c(-c2csc(N)n2)c1 | 10.3 µM (active)
OCc1ccccc1SSc1ccccc1CO | inactive
COc1ccccc1N1CCN(C(=O)C2CCN(S(=O)(=O)c3ccc(C)cc3)CC2)CC1 | inactive
O=C(NN1C(=O)/C(=C/c2cc([N+](=O)[O-])ccc2O)SC1=S)c1ccccc1O | inactive
CCNc1ccc(Br)cc(C(=O)/C=C/c2ccc(Cl)cc2Cl)c1=O | inactive
Cc1ccc(CNC(=O)C2CC(c3ccccc3[N+](=O)[O-])=NO2)cc1 (configuration not stated) | inactive
O=C1c2sc3nc4n(c(=O)c3c2CCC1Br)CCCCC4 (configuration not stated) | inactive
O=C1CC(=O)N(Cc2ccco2)C(=O)N1 | inactive
COc1ccc(C(=O)CC(c2ccccc2)C2CCCCC2=O)cc1 (configuration not stated) | inactive
CN(C(=O)COC(=O)CNC(=O)CNC(=O)c1ccc(Cl)cc1Cl)c1ccccc1 | inactive
CN(C)S(=O)(=O)c1cccc(-n2sc3ccccc3c2=O)c1 | 8.98 µM (active)
N=C1/C(=C\c2ccc(-c3cccc(C(=O)O)c3)o2)C(=O)N=C2SC=C(c3ccccc3)N12 | inactive
O=C(CCC(=O)N1CCN(c2ccccc2F)CC1)N1CCN(c2ccccc2)CC1 | inactive
CN=c1scc(C)n1/N=C/c1cc(Br)c(O)c(OC)c1 | 5.68 µM (active)
COc1cccc(N2CC(=O)Nc3c(oc4nc(-c5ccccc5)cc(C)c34)C2=O)c1 | inactive
O=C1CCCC(O)=C1C=Nc1ccc(O)cc1 | 4.6 µM (active)

SMILES | IC50
c1cncc(CNc2ccc3c(c2)OCO3)c1 | 7.3 µM (active)
CCCCn1c(N)c(N(CCOC)C(=O)c2cccc(S(=O)(=O)N(C)c3ccccc3)c2)c(=O)[nH]c1=O | inactive
COc1ccccc1N/C=C/C(=C(C#N)C#N)N(C)C | inactive
CCOC(=O)C1(Cc2ccccc2)CCN(Cc2cnn(C(C)C)c2)CC1 | 26.4 µM (active)
CCC(=Nc1ccccc1O)C1=C(O)CC(c2ccccc2)CC1=O (configuration not stated) | 8.32 µM (active)
COc1cc(/C=N/N=C(\N)c2nonc2N)ccc1O | 4.89 µM (active)
Cc1c(NC(=O)CCC2CCCCC2)cc(C(=O)N2CCOCC2)cc1[N+](=O)[O-] | inactive
CCn1c(SCC(=O)Nc2ccccc2C)nnc1-c1ccccc1O | inactive
COc1cc(/C=N/NC(=O)CCn2nc(C)cc2C)ccc1O | 6.73 µM (active)
COC(=O)c1sc2nc(-c3ccco3)ccc2c1N | inactive
O=C(O)c1cc(N/N=C/c2cccc3ccccc23)ccc1Cl | inactive
O=c1[nH]c(=S)[nH]c2[nH]c(=S)[nH]c12 | 52.7 µM (active)
CCCN1CCN(C(=O)c2cc(COc3ccc4ncccc4c3)on2)CC1 | inactive
CCCC1Nc2ccc(C(=O)O)cc2C2C=CCC12 (configuration not stated) | inactive
CCOc1cc2[nH]c(=O)n(Cc3ccc(C(=O)NCCCN4CCCC4=O)cc3)c(=O)c2cc1OCC | inactive
COc1cc(/C=N/Nc2nc3ccccc3[nH]c2=O)ccc1O | 8.65 µM (active)
O=C(Nc1ccc2nc(-c3ccco3)c(-c3ccco3)nc2c1)NC1CC1 | inactive
Oc1ccc(O)c(-c2cnns2)c1 | 28.1 µM (active)
COc1cc(SC#N)ccc1N=Cc1c(C)[nH]n(-c2cccc3ccccc23)c1=O | inactive
O=C1CCCN1CCCNC(=S)Nc1ccc(Nc2ccccc2)cc1 | 6.41 µM (active)
O=C(CCC1CCCCC1)Nc1ccccc1C(=O)N1CCOCC1 | inactive
COC(=O)C1=C(O)/C(=C\c2ccc(O)c(OC)c2)N=C1C | 3.81 µM (active)
C/C(=N/NC(N)=S)c1cc2ccc(O)cc2oc1=O | 25.3 µM (active)
C=CCn1c(SCC(=O)c2ccc(O)c(O)c2)nnc1-c1ccccc1OC | 10.2 µM (active)
